Laboratory results reported in PubChem BioAssay.
Active and inactive are the calls of the source. Unless noted, no stated cut-off is given here; in the data, active means inhibition above about 44%; inactive means the rest.

What was measured:
[1] = biological target: Nuclear receptor coactivator 3 (Homo sapiens) (UniProt Q9Y6Q9); test: NCOA3 GAL4-fusion reporter inhibition – cell-based, luminescence, quadruplicate, confirmation (AID 588792;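 active means mean inhibition over 43.08%, the solvent-only control mean plus 3 SD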;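 further: 0% = DMSO treated cells and 100% = gossypol at 36 µM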); conditions: HEK293 GAL4-SRC3 luciferase reporter, at 3.6 µM, stronger effect = higher value
[2] = system: transactivating tegument protein VP16 (Human herpesvirus 1), Gal4-VP16 luciferase reporter; test: repression of VP16-driven luciferase reporter – cell-based, luminescence, high throughput, counter-screen for SRC3 inhibitor project (AID 588794; in the data active means inhibition above about 30%); conditions: mammalian cells, at 3.6 µM, stronger effect = higher value
[3] = biological target: Nuclear receptor coactivator 1 (Homo sapiens) (UniProt Q15788); test: NCOA1 GAL4-fusion reporter inhibition – cell-based, luminescence, quadruplicate, confirmation (AID 588820;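 active means mean inhibition above 46.68%, the untreated control wells mean plus 3 SD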;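 further: 0% = DMSO wells and 100% = gossypol 36 µM treated wells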); conditions: HEK293 GAL4-SRC1 luciferase reporter, at 3.6 µM, stronger effect = higher value
[4] = repression of VP16-driven luciferase reporter – cell-based, luminescence, high throughput, counter-screen for SRC1 inhibitor project (AID 588824; in the data active means inhibition above about 25%); conditions: cell-based VP16 transactivation luciferase luminescence; at 3.6 µM; stronger effect = higher value
[5] = StAR promoter reporter inhibitors, counter-screen for LRH-1 inverse agonist project, cell-based, luminescence, high throughput (AID 651611; in the data active means inhibition above about 28%); conditions: StAR promoter luciferase reporter counterscreen, at 3.6 µM, stronger effect = higher value
[6] = biological target: Nuclear receptor subfamily 5 group A member 2 (Homo sapiens) (UniProt O00482); test: NR5A2 activity suppression in reporter cells – cell-based, luminescence, confirmation (AID 651613; in the data active means inhibition above about 42%;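 further: HEK293T cells co-transfected with LRH-1 and StAR promoter luciferase reporter; 0% = vehicle wells and 100% = parental cells lacking receptor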); conditions: cell-based LRH-1 luciferase reporter, inverse agonism; at 3.6 µM; stronger effect = higher value
[7] = biological target: Steroidogenic factor 1 (Homo sapiens) (UniProt Q13285); test: inverse agonism at SF1 nuclear receptor – cell-based, luminescence, high throughput, counter-screen for LRH-1 inverse agonist project (AID 651614); conditions: cell-based SF1 luciferase reporter, at 3.6 µM, stronger effect = higher value;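 further: cells cotransfected with StAR promoter reporter and SF1 expression vector; 0% = vehicle on cells with receptor and 100% = vehicle on cells lacking receptor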
[8] = compounds suppressing VP16-driven luciferase signal – cell-based, luminescence, high throughput, counter-screen for LRH-1 inverse agonist project (AID 651615; in the data active means inhibition above about 33%); conditions: Gal4-VP16 luciferase reporter cells, at 3.6 µM, stronger effect = higher value
[9] = system: transactivating tegument protein VP16 (Human herpesvirus 1); test: compounds suppressing VP16-driven luciferase signal – cell-based, luminescence, single concentration, counter-screen for SRC2 inhibitor project (AID 652007; in the data active means inhibition above about 36%); conditions: cell-based VP16 transactivation luciferase reporter, at 8.9 µM, stronger effect = higher value
[10] = biological target: Nuclear receptor coactivator 2 (Homo sapiens) (UniProt Q15596); test: inhibition of GAL4-SRC2 driven luciferase expression – cell-based, luminescence, HEK293, triplicate, confirmation (AID 652008;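 active means mean inhibition above 46.5%, the solvent-only control mean plus 3 SD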;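 further: 0% = DMSO-treated cells and 100% = Gossypol at 36 µM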); conditions: HEK293 GAL4-SRC2 luciferase reporter, at 8.9 µM, stronger effect = higher value

Chain of Steroidogenic factor 1 (Homo sapiens) (Q13285 whole entry, looked up, the tested form may be a part): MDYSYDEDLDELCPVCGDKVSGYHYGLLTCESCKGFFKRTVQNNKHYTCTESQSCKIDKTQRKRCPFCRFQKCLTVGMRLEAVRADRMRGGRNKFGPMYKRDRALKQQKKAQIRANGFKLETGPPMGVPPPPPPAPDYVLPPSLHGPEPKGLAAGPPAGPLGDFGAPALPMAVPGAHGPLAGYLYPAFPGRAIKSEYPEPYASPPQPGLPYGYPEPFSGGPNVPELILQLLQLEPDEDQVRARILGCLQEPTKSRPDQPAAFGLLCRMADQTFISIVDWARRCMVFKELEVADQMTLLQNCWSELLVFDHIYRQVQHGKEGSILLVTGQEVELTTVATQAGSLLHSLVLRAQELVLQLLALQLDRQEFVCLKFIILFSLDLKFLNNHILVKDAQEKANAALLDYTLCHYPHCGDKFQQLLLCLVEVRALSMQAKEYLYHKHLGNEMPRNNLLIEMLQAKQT
Chain of Nuclear receptor subfamily 5 group A member 2 (Homo sapiens) (O00482 whole entry, looked up): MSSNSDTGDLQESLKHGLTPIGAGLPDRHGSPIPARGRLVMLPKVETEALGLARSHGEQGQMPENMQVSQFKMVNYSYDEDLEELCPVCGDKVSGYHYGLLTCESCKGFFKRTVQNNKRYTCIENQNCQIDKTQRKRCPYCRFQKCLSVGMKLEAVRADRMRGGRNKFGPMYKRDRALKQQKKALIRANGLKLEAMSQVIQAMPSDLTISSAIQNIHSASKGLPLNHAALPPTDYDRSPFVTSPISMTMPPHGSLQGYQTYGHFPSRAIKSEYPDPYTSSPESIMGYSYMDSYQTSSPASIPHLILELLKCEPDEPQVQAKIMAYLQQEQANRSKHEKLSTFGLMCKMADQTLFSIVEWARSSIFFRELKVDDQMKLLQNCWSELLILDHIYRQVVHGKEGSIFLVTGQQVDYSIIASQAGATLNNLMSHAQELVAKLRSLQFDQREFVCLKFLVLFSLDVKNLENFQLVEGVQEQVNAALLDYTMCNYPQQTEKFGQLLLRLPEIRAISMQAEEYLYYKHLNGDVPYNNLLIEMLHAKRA
Chain of Nuclear receptor coactivator 3 (Homo sapiens) (Q9Y6Q9 whole entry, looked up, the tested form may be a part): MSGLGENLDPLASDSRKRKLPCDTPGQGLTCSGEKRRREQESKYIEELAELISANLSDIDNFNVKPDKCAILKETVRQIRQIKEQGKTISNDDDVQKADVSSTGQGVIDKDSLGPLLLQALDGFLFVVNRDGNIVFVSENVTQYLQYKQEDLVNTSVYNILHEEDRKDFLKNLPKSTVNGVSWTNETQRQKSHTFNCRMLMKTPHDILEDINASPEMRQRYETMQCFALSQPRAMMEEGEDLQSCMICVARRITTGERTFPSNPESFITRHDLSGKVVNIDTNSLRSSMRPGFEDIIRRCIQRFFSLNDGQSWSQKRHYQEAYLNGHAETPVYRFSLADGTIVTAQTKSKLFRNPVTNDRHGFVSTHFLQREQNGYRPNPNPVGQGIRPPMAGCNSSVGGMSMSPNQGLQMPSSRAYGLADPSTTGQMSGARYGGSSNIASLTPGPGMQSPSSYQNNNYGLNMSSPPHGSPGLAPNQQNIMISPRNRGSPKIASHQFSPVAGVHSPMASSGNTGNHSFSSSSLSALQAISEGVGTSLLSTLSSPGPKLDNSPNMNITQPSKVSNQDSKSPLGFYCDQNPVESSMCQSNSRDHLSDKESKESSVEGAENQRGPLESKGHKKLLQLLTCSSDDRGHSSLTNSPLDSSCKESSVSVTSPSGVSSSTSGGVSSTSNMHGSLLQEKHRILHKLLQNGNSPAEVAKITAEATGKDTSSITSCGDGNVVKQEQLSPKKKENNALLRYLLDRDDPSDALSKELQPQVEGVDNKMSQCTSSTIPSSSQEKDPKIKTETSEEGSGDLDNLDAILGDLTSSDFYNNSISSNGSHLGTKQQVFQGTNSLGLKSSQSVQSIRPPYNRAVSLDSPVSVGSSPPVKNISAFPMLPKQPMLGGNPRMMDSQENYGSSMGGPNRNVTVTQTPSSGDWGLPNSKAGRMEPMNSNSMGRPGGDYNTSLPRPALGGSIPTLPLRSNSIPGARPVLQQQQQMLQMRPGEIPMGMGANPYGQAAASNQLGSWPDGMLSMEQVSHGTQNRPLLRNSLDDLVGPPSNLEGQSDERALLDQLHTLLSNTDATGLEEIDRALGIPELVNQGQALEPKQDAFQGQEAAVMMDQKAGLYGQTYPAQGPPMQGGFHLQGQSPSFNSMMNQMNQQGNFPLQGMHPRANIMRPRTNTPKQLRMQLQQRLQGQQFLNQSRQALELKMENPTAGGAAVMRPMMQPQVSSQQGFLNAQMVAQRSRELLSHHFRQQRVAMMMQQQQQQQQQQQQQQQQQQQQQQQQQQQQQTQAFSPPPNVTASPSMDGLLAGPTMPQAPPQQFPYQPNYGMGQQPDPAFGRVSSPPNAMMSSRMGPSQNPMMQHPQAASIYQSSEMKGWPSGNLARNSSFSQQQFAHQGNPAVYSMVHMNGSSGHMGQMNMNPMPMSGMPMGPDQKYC
Chain of Nuclear receptor coactivator 1 (Homo sapiens) (Q15788 whole entry, looked up, the tested form may be a part): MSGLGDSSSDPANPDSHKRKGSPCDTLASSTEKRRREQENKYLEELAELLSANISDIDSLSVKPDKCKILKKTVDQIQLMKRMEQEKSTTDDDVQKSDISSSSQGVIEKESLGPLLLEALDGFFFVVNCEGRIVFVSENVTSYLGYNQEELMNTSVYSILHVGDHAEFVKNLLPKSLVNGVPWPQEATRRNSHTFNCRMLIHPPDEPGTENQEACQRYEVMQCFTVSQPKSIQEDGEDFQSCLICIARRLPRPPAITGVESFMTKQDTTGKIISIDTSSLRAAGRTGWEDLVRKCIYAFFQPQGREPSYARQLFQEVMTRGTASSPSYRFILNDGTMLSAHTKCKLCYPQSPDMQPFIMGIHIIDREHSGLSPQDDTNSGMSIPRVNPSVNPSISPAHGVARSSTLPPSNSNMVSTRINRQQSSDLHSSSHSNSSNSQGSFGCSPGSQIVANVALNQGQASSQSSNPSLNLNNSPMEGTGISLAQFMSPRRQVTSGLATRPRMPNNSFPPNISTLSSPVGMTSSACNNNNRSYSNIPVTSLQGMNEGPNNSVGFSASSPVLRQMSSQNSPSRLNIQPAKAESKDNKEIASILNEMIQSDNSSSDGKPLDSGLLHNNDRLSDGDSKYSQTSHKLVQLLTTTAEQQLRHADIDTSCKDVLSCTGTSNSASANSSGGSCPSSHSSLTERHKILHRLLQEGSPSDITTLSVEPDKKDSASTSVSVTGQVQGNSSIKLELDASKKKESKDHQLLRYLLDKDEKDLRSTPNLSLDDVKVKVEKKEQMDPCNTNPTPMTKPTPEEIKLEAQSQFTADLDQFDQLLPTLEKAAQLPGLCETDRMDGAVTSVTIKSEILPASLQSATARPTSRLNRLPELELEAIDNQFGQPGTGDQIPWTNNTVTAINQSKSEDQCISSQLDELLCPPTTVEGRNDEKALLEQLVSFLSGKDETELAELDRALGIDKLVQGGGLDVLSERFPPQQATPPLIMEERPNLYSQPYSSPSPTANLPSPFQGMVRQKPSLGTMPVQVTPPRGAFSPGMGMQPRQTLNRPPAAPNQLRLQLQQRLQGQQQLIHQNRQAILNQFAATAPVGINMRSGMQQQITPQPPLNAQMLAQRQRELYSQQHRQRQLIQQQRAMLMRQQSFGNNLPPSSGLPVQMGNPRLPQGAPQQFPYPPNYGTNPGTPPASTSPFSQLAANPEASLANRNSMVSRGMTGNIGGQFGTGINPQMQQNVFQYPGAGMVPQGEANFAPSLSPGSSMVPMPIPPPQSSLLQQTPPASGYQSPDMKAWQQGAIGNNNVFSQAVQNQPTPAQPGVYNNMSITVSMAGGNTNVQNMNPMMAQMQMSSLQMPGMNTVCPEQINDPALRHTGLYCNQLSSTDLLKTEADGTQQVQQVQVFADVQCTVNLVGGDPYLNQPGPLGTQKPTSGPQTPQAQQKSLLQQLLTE

Compound | inhibition [1] | inhibition [2] | inhibition [3] | inhibition [4] | inhibition [5] | inhibition [6] | inhibition [7] | inhibition [8] | inhibition [9] | inhibition [10]
CC1OC2CC(=O)OC2C2=C1C(=O)c1c(O)cccc1C2=O (stereo not given) | 97.6% (active) | 95.2% (active) | 97.5% (active) | 95.2% (active) | 96.8% (active) | 110% (active) | 98.2% (active) | 96.8% (active) | 98.9% (active) | 99.7% (active)
O=C(CCl)N(c1ccccc1)C1CCS(=O)(=O)C1 (stereo not given) | 55.4% (active) | 18% (inactive) | 22.3% (inactive) | 14% (inactive) | 50.6% (active) | 71.3% (active) | 65.1% (active) | 16.8% (inactive) | 40.7% (active) | 57.2% (active)
NC(=S)NN=C1c2cc(OCCN3CCOCC3)ccc2-c2ccc(OCCN3CCOCC3)cc21 | 53.8% (active) | 68.8% (active) | 8.8% (inactive) | 65.2% (active) | 89.9% (active) | 96.3% (active) | 82.2% (active) | 91.7% (active) | 68.6% (active) | 58.9% (active)
CC(C)(C)C(=O)Nc1ccc(NC(=O)c2ccco2)nc1 | 69.9% (active) | 64.1% (active) | 39.4% (inactive) | 39.8% (active) | 56.1% (active) | 15.6% (inactive) | 59.4% (active) | 36.7% (active) | 72.7% (active) | 92.8% (active)
O=C(NCc1cccnc1)/C(=C\c1ccc(-c2ccc(Br)cc2)o1)S(=O)(=O)c1ccccc1 | 72.6% (active) | 56.9% (active) | 51.7% (active) | 55.1% (active) | 62.3% (active) | 92.3% (active) | 82% (active) | 80.8% (active) | 71.1% (active) | 68.7% (active)
CN(C(=O)COc1ccccc1C(=O)NCCOc1ccccc1)c1ccccc1 | 20.1% (inactive) | 32.4% (active) | -24.3% (inactive) | 32.8% (active) | 63.6% (active) | 31.8% (inactive) | 54.3% (active) | 37.1% (active) | 36.4% (active) | 47.3% (active)
Cc1cc(C)c(C#N)c(SCc2nnc(-c3ccccc3)o2)n1 | 66.3% (active) | 59.8% (active) | 38.8% (inactive) | 32.9% (active) | 33.1% (active) | -23.7% (inactive) | 27.9% (inactive) | 15.5% (inactive) | 46.2% (active) | 82.9% (active)
COC(=O)c1ccccc1-c1c2ccc(=N)cc-2oc2cc(N)ccc12 | 35% (inactive) | 55.2% (active) | 28.7% (inactive) | 48.3% (active) | 62.2% (active) | 109% (active) | 79.1% (active) | 88% (active) | 21.2% (inactive) | 3.71% (inactive)
Cc1cc(C(=O)CSc2nnc3ccccn23)c(C)n1-c1ccccc1 | 20.3% (inactive) | 15.4% (inactive) | -49.2% (inactive) | -25.1% (inactive) | 23.4% (inactive) | -38.6% (inactive) | 6.01% (inactive) | -26.3% (inactive) | 34.8% (inactive) | 60.7% (active)
CCOc1cccc(/C=N/NC(=S)Nc2ccccc2[N+](=O)[O-])c1O | 70.3% (active) | 57.6% (active) | 44.9% (inactive) | 38.2% (active) | 66.1% (active) | 22.9% (inactive) | 65.2% (active) | 54% (active) | 39.7% (active) | 73.3% (active)
COc1cccc(/C=N/NC(=O)c2c(-c3ccccc3)noc2C)c1O | 38.4% (inactive) | 37.1% (active) | 24.8% (inactive) | 34.6% (active) | 68.8% (active) | 52.1% (active) | 64.6% (active) | 67.5% (active) | 2.72% (inactive) | 33.1% (inactive)
C=C1C(=O)C2=CC1CCC(=O)C1(C)CCC(OC(C)=O)C(C)(C)C1CC2O (stereo not given) | 35.4% (inactive) | 53.2% (active) | 8.46% (inactive) | 51.3% (active) | 30.3% (active) | 3.03% (inactive) | 33.2% (inactive) | 56.1% (active) | 33.9% (inactive) | 41.2% (inactive)
CCOc1ccc(-c2noc(CCC(=O)O)n2)cc1 | 18.2% (inactive) | 15.1% (inactive) | 18.5% (inactive) | 5% (inactive) | 27.3% (inactive) | 38.4% (inactive) | 23.1% (inactive) | 23.4% (inactive) | 71.3% (active) | 86.1% (active)
Cc1nc2c(O)c3c(c(O)c2nc1C)C1C=CC3CC1 | 96.9% (active) | 93.2% (active) | 88.9% (active) | 92.6% (active) | 91.8% (active) | 107% (active) | 96.3% (active) | 98.5% (active) | 75% (active) | 79.4% (active)
CN1CCN(c2ccc(-c3ccc4ccccc4n3)cc2)CC1 | 72.1% (active) | 62.6% (active) | 34.8% (inactive) | 36.6% (active) | 63.8% (active) | 8.01% (inactive) | 64% (active) | 26.9% (inactive) | 61.1% (active) | 79.3% (active)
Cc1cc(C(=O)COC(=O)c2ccccc2O)c(C)n1Cc1cccs1 | 85.3% (active) | 84.9% (active) | 71.1% (active) | 74.4% (active) | 85% (active) | 59% (active) | 80.2% (active) | 73.6% (active) | 81% (active) | 92.7% (active)
Cc1ccc(C(=O)O/N=C(\N)c2ccccn2)c(C)c1 | 60% (active) | 42.3% (active) | 15% (inactive) | 28.9% (active) | 33.2% (active) | 9.46% (inactive) | 36.5% (inactive) | 13.6% (inactive) | 71.3% (active) | 86% (active)
Cc1cccc(-n2ncc3c(N(C)C4CCCCC4)ncnc32)c1 | 72.9% (active) | 64.4% (active) | 28.5% (inactive) | 46.4% (active) | 60.6% (active) | 11.5% (inactive) | 52.7% (active) | 29% (inactive) | 52.5% (active) | 83% (active)
COc1ccc([C@@]23Oc4cc(OC)cc(OC)c4[C@]2(O)[C@H](O)[C@H](C(=O)N(C)C)[C@H]3c2ccccc2)cc1 | 95.7% (active) | 93.7% (active) | 85.6% (active) | 92.9% (active) | 97.6% (active) | 111% (active) | 99.3% (active) | 98.2% (active) | 56.2% (active) | 68.6% (active)
COC1=CC(=O)c2c(ccc3ncnc(N)c23)C1=O | 60.8% (active) | 65.1% (active) | -4.46% (inactive) | 64.3% (active) | 62.4% (active) | 82.8% (active) | 84.6% (active) | 82.1% (active) | 37.5% (active) | 69.5% (active)
CC1(C)N=C(N)N=C(N)N1c1ccc(CCCCc2ccccc2)cc1 | 31.1% (inactive) | 68.2% (active) | 60.1% (active) | 66% (active) | 63.7% (active) | 89.9% (active) | 85.7% (active) | 80.6% (active) | 26.9% (inactive) | 29.4% (inactive)
Cc1ccc(N(Cc2cc(=O)[nH]c3ccccc23)C(=O)CCl)c(C)c1 | 55.3% (active) | 34.3% (active) | 34.3% (inactive) | 24.6% (inactive) | 37.3% (active) | 72.4% (active) | 75.5% (active) | 46% (active) | 44.4% (active) | 60% (active)
Nc1ncnc2c(C3OC(CO)C(O)C3O)scc12 (stereo not given) | 90.7% (active) | 95.1% (active) | 78.5% (active) | 94.9% (active) | 89.2% (active) | 107% (active) | 96.5% (active) | 92.9% (active) | 62.8% (active) | 57.2% (active)
CC1CC(C)C(=NNC(N)=O)C(C(O)CC2CCC(=O)NC2=O)C1 (stereo not given) | 9.15% (inactive) | 11.3% (inactive) | 33.6% (inactive) | 7.8% (inactive) | 63.1% (active) | 76.7% (active) | 75.8% (active) | 30% (inactive) | 8% (inactive) | -0.31% (inactive)
Cc1cc(C(=O)Nc2ccc(Cl)cc2)c(C)n1-c1ccccc1 | 74.9% (active) | 69.7% (active) | 60.1% (active) | 50.3% (active) | 70% (active) | 38% (inactive) | 71.7% (active) | 55.4% (active) | 82.5% (active) | 85.7% (active)
O=c1cnnc(N/N=C/c2ccccn2)[nH]1 | 81.9% (active) | 68.9% (active) | 76% (active) | 54.8% (active) | 87.7% (active) | 103% (active) | 83.3% (active) | 65.3% (active) | -24.3% (inactive) | 26.5% (inactive)
O=C(CN1C(=O)c2ccccc2S1(=O)=O)c1ccc2c(c1)OCCCO2 | 93.3% (active) | 92.4% (active) | 82.5% (active) | 91.8% (active) | 91% (active) | 99.8% (active) | 92.4% (active) | 90.3% (active) | 94.4% (active) | 98% (active)
O=C(CCl)Nc1cc(SCC(O)CO)cc([N+](=O)[O-])c1 (stereo not given) | 91.6% (active) | 72.7% (active) | 56.9% (active) | 78.6% (active) | 95.8% (active) | 110% (active) | 97.7% (active) | 98.2% (active) | 79% (active) | 67.5% (active)
O=C(CCC1CCCC1)Nc1ccc(C(=O)NCc2cccnc2)cc1 | 88.5% (active) | 43.3% (active) | 62.4% (active) | 24.4% (inactive) | 88% (active) | 98.7% (active) | 94.8% (active) | 66.9% (active) | -5.72% (inactive) | 48.6% (active)
COc1ccc(/C=C2\SC(=O)N(CCCC(=O)Nc3ccc(C(=O)O)cc3)C2=O)cc1 | 78% (active) | 71.8% (active) | 72.8% (active) | 63.3% (active) | 74.1% (active) | 75.4% (active) | 71.5% (active) | 58.1% (active) | 88.3% (active) | 93.3% (active)
